# From PubChem
# In the library only some 19% were active in any assay of this set; here they are far more common.
# DT40 TDP1 CPT = growth inhibition of DT40 Tdp1-/-;hTDP1 cells with camptothecin (screen for TDP1 inhibitors); chicken DT40 Tdp1-/-;hTDP1 cells + 20 nM CPT, ATP luminescence, 48 h; Potency, µM (titrated, usually from 46.2 µM), for inactives: top-dose activity change, negative = growth inhibition, hits mostly inhibitors; 420,000 compounds, 12% hits; AID 686979; note: potency is the fitted concentration of half-maximal effect; % is set by controls: 0 for no effect and ±100 for the full control effect; nearly all actives have a fitted effect of over 55% in size
#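 Chicken DT40 Tdp1-/- cells stably complemented with human TDP1 were seeded at 400 cells/well in medium containing 20 nM camptothecin, exposed to pin-transferred compounds, and grown at 37 °C for at least 48 hr. Viability was read as ATP luminescence.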
# IL1B secr inh = blocks inflammasome-driven IL-1 beta release; AID 743279; THP-1 LPS/ATP IL-1B secretion, AlphaLISA, 16 h; stronger effect = lower value; activity change, % at 57.5 µM; 360,000 compounds, 4.7% hits; in the data active = activity change below about -50%; inconclusive = mostly about -30% to -49%; note: % is set by controls: 0 for no effect and ±100 for the full control effect
#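 THP-1 cells pretreated 1 hr with compounds (up to 57.5 uM final), then stimulated with LPS (250 ng/mL final) plus ATP (1.25 mM final); secreted IL-1B measured by AlphaLISA after 16 hr, decreased signal indicating inhibition.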
# SW480 rereplic = inducers of DNA re-replication in SW480 colon cancer cells | AID 624297 | SW480 DNA re-replication, Hoechst DNA content imaging, 48 h | Potency, µM (highest dose often 46.1 µM), for the others: at the highest dose re-replication activation, usual class: activators | 340,000 compounds, 1.8% hits; note: potency is the fitted concentration of half-maximal effect; % of control where 0% means no effect; nearly all actives have a fitted effect of over 55% in size
#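 Compounds, transferred as 23 nL by pin tool, were incubated with cells for 48 hr; DNA content per nucleus was then quantified by Hoechst staining and fluorescence plate imaging.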
# Chronic BCR inh = chronic active BCR signaling inhibition. AID 493014. 340,000 compounds, 0.05% hits. ABC-DLBCL IkBa-CBG/CBR reporter, luminescence ratio, 4 h. Potency, µM (highest dose often 46.1 µM), for the others: at the highest dose activity change, negative = inhibition, most hits filed as inhibitors; active = well fitted inhibition curve with a large enough effect in the signal ratio, with a control signal flat, not every such curve was filed as active; inconclusive = small, poorly fitted or top-dose-only effect, or effect the other way, or a change in a side signal; the % refers to the signal ratio;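 note: potency is the fitted concentration of half-maximal effect; plate controls were basal doxycycline-induced cells for no effect and cells given 10 µM MG132 for full effect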
#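 Doxycycline induced both beetle luciferases in TMD8 lymphoma cells; IKK-driven degradation limits the IkappaBalpha-fused green signal, while red luminescence normalises for cell number and nonspecific effects. Compounds tested up to 46 uM, 4 hrs.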
# MCF10A rereplic = inducers of DNA re-replication in MCF 10A breast cells; MCF 10A DNA re-replication, Hoechst nuclear intensity, 48 h; Potency, µM (titrated, usually from 46.1 µM), inactives show at the highest dose activity, positive = re-replication, most hits filed as activators; 350,000 compounds, 2.9% hits; note: potency is the fitted concentration of half-maximal effect; % of control where 0% means no effect; nearly all actives have a fitted effect of over 50% in size
# TDP1 cell noCPT = qHTS for Inhibitors of human tyrosyl-DNA phosphodiesterase 1 (TDP1): qHTS in cells in absence of CPT; DT40 Tdp1-/- hTDP1 cells, no CPT, ATP luminescence, 48 h; Potency, µM (series often up to 46.2 µM), for inactives: top-dose activity change, negative = growth inhibition, hits mostly inhibitors; 420,000 compounds, 15% hits; note: potency is the fitted concentration of half-maximal effect; % is set by controls: 0 for no effect and ±100 for the full control effect; nearly all actives have a fitted effect of over 55% in size
#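 Growth of hTDP1-complemented DT40 Tdp1-knockout cells is measured by ATP luminescence after at least 48 hr compound exposure at 37 °C, with DMSO substituting for the 20 nM CPT used in the parallel screen.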
# An asterisk follows results filed as active; ? = inconclusive; / = no result given. Unless noted, calls come from the whole dose curve; as a rule, active = well fitted curve in the direction sought with a large enough effect; inconclusive = small, poorly fitted or top-dose-only effect, or another doubt; inactive = no such curve, though single readings can be large; an effect the other way counts as inactive or inconclusive.
SMILES,DT40 TDP1 CPT,IL1B secr inh,SW480 rereplic,Chronic BCR inh,MCF10A rereplic,TDP1 cell noCPT
COc1ncc2ncc(=O)n(C)c2n1,-3.7%,/,/,/,/,0.6%
O=C(NCc1cccnc1)c1ccc(S(=O)(=O)N2CCCCC2)cc1,?,8.2,-3.2%,0.8%,-2.0%,?
Cc1cc(Br)cn2c(Cc3ccccc3)c(-c3ccccc3)nc12,29.1µM*,38.5,/,/,/,?
COc1ccccc1CC(=O)NC1CCCCCC1,-4.3%,-20.0,-35.9%,-12.5%,-8.6%,1.1%
CC(=O)/C=C1\N(C)c2ccc(C)cc2C1(C)C,6.51µM*,17.7,-14.0%,0.5%,-6.3%,5.17µM*
Cc1onc(-c2ccccc2Cl)c1C(=O)N[C@@H](C)c1ccccc1,-26.2%,3.5,-2.4%,/,-7.0%,5.4%
Oc1cc2c(cc1O)[C@H](c1ccccc1)CNCC2,26.6µM*,/,/,/,/,26.6µM*
CCOc1cc(CNC(=O)c2ccc(Cn3c(=O)c4cccn4c4cccnc43)cc2)ccc1OC,-27.9%,/,/,/,/,?
Cc1ccc(C)c(N2CCN(C(=O)c3cc(S(=O)(=O)N4CCOCC4)ccc3F)CC2)c1,14.6µM*,-5.4,12.4%,-0.3%,?,13µM*
COc1ccc(C2Nc3ccccc3C(=O)N2Cc2ccccc2)cc1COc1ccc([N+](=O)[O-])c(C)c1 (configuration not stated),-14.1%,/,/,/,/,-16.2%
CC1C(=O)N2CCCc3cc(S(=O)(=O)NCc4ccccc4Cl)cc1c32 (configuration not stated),?,41.5,-3.8%,-2.7%,12.7%,-2.2%
Cc1ccc(S(=O)(=O)N2C[C@@H]3[C@H]4CC[C@H](C4)[C@@H]3[C@@H](C)C2CC(=O)c2ccccc2)cc1 (some centres not stated),?,-1.9,-1.5%,4.0%,?,23.1µM*
COc1ccc(C(=O)Nc2ccc3nc(SCC(=O)N(C)c4ccccc4)sc3c2)cc1,?,/,/,/,/,16.4µM*
Cc1ccc(-c2cc(C(=O)N3CCN(S(=O)(=O)c4ccc(Br)s4)CC3)[nH]n2)c(C)c1,11.6µM*,/,/,/,/,18.4µM*
COc1cc(OC)cc(-c2c(-c3cccs3)c3cc(Br)ccc3n2C)c1,6.5%,5.0,-5.3%,-0.3%,?,-16.0%
O=C(CN1C(=O)c2cccc3cccc1c23)Nc1cccc(F)c1,6.5%,/,/,/,/,-26.6%
Cc1ccc(NC(=O)c2oc3ccc(S(=O)(=O)N4CCCCC4)cc3c2C)cc1C,?,/,/,?,/,-24.2%
O=C(Nc1cccc(C(F)(F)F)c1)c1cc2nc(-c3ccccc3)cc(C(F)(F)F)n2n1,-5.2%,/,/,/,/,1.8%
COc1ccc(-c2cn3nc(N4CCCC(C(=O)NCc5ccc(Cl)cc5)C4)sc3n2)cc1 (configuration not stated),9.2µM*,/,/,?,/,8.2µM*
CN(C(=O)CSc1nc2ccccc2n1CC(=O)N(C)c1ccc(F)cc1)c1ccccc1,18.4µM*,/,/,/,/,20.6µM*
O=C(NCc1cc([N+](=O)[O-])ccc1O)c1cccc(NS(=O)(=O)c2ccccc2)c1,-4.5%,0.0,-2.5%,?,-0.3%,-0.4%
CCOC(=O)c1sc2nc(C)[nH]c(=S)c2c1C,?,25.9,-3.0%,?,-0.8%,20.6µM*
COc1cccc(N=C2SC(CC(=O)Nc3ccccc3)C(=O)N2Cc2ccccn2)c1 (configuration not stated),?,-62.7*,-4.1%,-16.9%,-8.0%,?
Cc1cc(C)nc(-n2nc(C)cc2NC(=O)CN2CCC(C)CC2)n1,5.17µM*,14.2,-7.6%,-1.8%,10.7%,5.8µM*
CCC1CN(C(=O)NCc2ccc(F)cc2)c2cc(Cl)ccc2O1 (configuration not stated),?,-61.8*,0.4%,-0.1%,-6.2%,?
SMILES,DT40 TDP1 CPT,IL1B secr inh,SW480 rereplic,Chronic BCR inh,MCF10A rereplic,TDP1 cell noCPT
CC1CCCC(NC(=O)CCC(=O)N2CCOc3ccccc32)C1C (configuration not stated),?,46.7,3.5%,6.7%,-2.4%,?
CCOC(=O)c1ccc(NC(=O)CCc2c(C)nc3cc(-c4ccc(OC)cc4OC)nn3c2C)cc1,4.1%,/,/,/,/,?
CCn1cc(C(=O)NCc2ccc(C)cc2)c(=O)c2cc(S(=O)(=O)N3CCCCCC3)ccc21,14.6µM*,/,/,?,/,20.6µM*
CC(C)(C)n1nc2c(c1NC(=O)C1CC(=O)N(c3ccc(Cl)cc3)C1)CS(=O)(=O)C2 (configuration not stated),-11.0%,-2.7,-0.4%,0.4%,-2.1%,-29.8%
CC(C)CN1CCC1(C)C(=O)Nc1cc(-c2ccccc2)nn1C (configuration not stated),?,-8.1,/,/,/,?
CCCCCCSc1ccc([C@@H]2[C@@H]3C(=O)N(C)C(=O)[C@@H]3[C@]3(C(=O)OC)CCCCN23)cc1,9.2µM*,?,11.4%,-1.3%,?,25.9µM*
CCC1=Nc2cc(C(=O)NCCCN3CCOCC3)ccc2Sc2ccccc21,-17.3%,4.1,7.1%,3.0%,?,-2.7%
Cc1cccc(C(=O)Oc2c(Sc3ccccc3)c(C)nn2C(C)(C)C)c1,?,/,/,/,/,23.1µM*
COCCNC(=O)CSc1nnc2[nH]c(=O)cc(C)n12,28.0%,/,/,9.0%,/,-11.6%
COc1ccc(CCN(C)C(=O)CSc2nc3ncc(Cl)cc3[nH]2)cc1OC,12.2%,?,-27.8%,6.9%,-3.7%,3.9%
O=C(Nc1ccc(-c2ccc(N3CCCCC3)nn2)cc1)c1ccco1,?,-13.0,21.4%,?,4.2%,25.9µM*
O=C(OCCN(C1=NS(=O)(=O)c2ccccc21)c1ccccc1Cl)c1ccc(Cl)cc1,18.4µM*,13.7,6.9%,17.8%,1.0%,?
COc1ccc(-c2csc(Nc3ccc(Oc4ccccc4)cc3)n2)cc1,18.4µM*,0.0,/,/,/,16.4µM*
O=C(NCCCN1CCN(CCCNC(=O)c2ccccc2F)CC1)c1ccccc1F,?,-13.7,7.31µM*,2.0%,18.8%,-17.7%
COc1ccc(OCC(=O)N(C)Cc2ccccc2)cc1,0.0%,-14.5,-0.7%,2.2%,1.8%,-16.1%
Cc1onc(-c2ccccc2)c1C(=O)N/N=C/c1cc(Br)c(Br)o1,?,-93.1*,9.5%,?,?,?
C#CCOc1nc2c(c(=O)n(C)c(=O)n2C)n1Cc1ccccc1,11.6µM*,0.0,-9.6%,?,9.5%,11.6µM*
